Growth data for 40 molecules are collected here from PubChem BioAssay (NCI).

This is part of a sample that, as a whole, favours compounds with a hit. Of some 83,000 tested, about 20% had one in any assay.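 Activity criterion: percent growth below 10, measured after cells in 96-well plates were exposed to a single compound concentration for 48 hours.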 Unmarked numbers belong to inactive results. Activity calls are given as the source filed them.

The test system of this assay is OVCAR-5 ovarian. As to the kind of experiment: NCI-60 one-dose screen, 48 h (100 = growth as untreated, 0 = no growth, -100 = all killed). The conditions noted are these: 10 µM unless noted. The procedure:
Growth inhibition of the OVCAR-5 human tumor cell line is measured as a screen for anti-cancer activity. Cells are grown in 96 well plates and exposed to the test compound for 48 hours. Compounds are tested at a single concentration, which is 10^-5 M for most compounds. The reported endpoint is percent growth (GI% or GIPRCNT), where numbers from 0 - 100% represent growth inhibition, and numbers from -100% - 0 represent cell death. For example, a value of 40 represents 60% growth inhibition. A value of 0 means no net growth occurred over the course of the experiment. A value of -40 indicates 40% of cells at the beginning of the experiment died by the end of the experiment. A value of -100 means all cells are dead at the end of the experiment.
NCI-60 Human Tumor Cell Lines Screen was performed using the standard one-dose NCI protocol, which is described in more detail at https://dtp.cancer.gov/discovery_development/nci-60/default.htm.
Compounds with GIPRCNT values below 10 were considered active. Activity score was based on GIPRCNT using the following formula: […]
Score is 0 for GIPRCNT values of 100 or above, 50 for GIPRCNT values of 0, and 100 for GIPRCNT values of -100.
With `CC(=O)NCC1c2c(n(C)c3c(Cl)c(Cl)ccc23)C(=O)NC1(C)C` (stereo not given), the growth was 88.7%. With `O=C(N/N=C/c1ccccc1O)c1ccccc1Nc1ccnc(C(F)(F)F)c1` the figure was 20.6%.

As for `Cn1cc(C(=O)c2nc(-c3c[nH]c4ccc(F)cc34)no2)c2cc(F)ccc21`, the growth was 95.5%.

As to `COc1cc(/C=C/c2cc(/C=C/c3ccc(O)c(OC)c3)n(-c3c(Cl)cccc3Cl)c(=O)n2)ccc1O`, the growth is 57.6%.

`O=C1c2ccccc2C(=O)c2c1ccc1[nH]c(-c3cccs3)nc21`: the growth was 88.5%. Next, `N#Cc1nnn(-c2ccc(S(N)(=O)=O)cc2)c1NC(=O)CCl`: 96.6%; `N#Cc1c(N)n(CCNC(=O)c2ccccc2)c2nc3ccccc3nc12`: 79%. With `COc1cc2nc(N3CCCC3)nc(Nc3ccccc3)c2cc1OC` the figure was -40.5% (active); with `COc1cccc(/C=C2\Oc3cc(OCCN4CCCC4)ccc3C2=O)c1`, 100%. Next, `COc1ccc(-n2nc(C)c3c(Nc4ccc(NC(=O)Nc5ccc(Cl)c(C(F)(F)F)c5)cc4)ncnc32)cc1`: 4.07% (active). As for `C=C(C)[C@@H]1CC[C@]2(C(=O)OC)CC[C@]3(C)[C@H](CC[C@@H]4[C@@]5(C)C/C(=C/c6cccc(I)c6)C(=O)C(C)(C)[C@@H]5CC[C@]43C)[C@@H]12`, the growth was 98.7%. Next, `O=S(=O)(Nc1ccc(Br)c(Cl)c1)c1ccc(-c2cnc(C3CC3)o2)cc1`: 29.4%; `O=C1OCC2=C1C(c1ccncc1)c1cc3c(cc1N2CCO)OCO3` (stereo not given): 100%. Consider `CN1CCN(c2nc(NCCCCNc3ccnc4cc(Cl)ccc34)c3ccccc3n2)CC1`, for which the growth is 112%. Next, `CN(C)S(=O)(=O)c1ccc(S(=O)(=O)Nc2cccc(Cl)c2N2CCCCC2)cc1`: 89.4%; `Cn1cc(-c2nonc2-c2c[nH]c3ccc(F)cc23)c2cccnc21`: 90.9%; `Fc1ccc(CNc2cccc3[nH]c(C(F)(F)F)nc23)cc1`: 90.2%. In the case of `Cn1c(=O)c2c(nc3n(-c4ccc(Cl)cc4Cl)c(Sc4nc(-c5ccccc5)c(C#N)c(=O)[nH]4)cn23)n(C)c1=O`, the growth is 29.3%. Next, `CCCCN(CCCC)CCCn1c(-c2ccccc2)ccc1-c1ccccc1`: 73.4%. Next, `Cc1cn2c(/C=C3/C(=O)Nc4c3ccc3ccccc43)c(C(F)(F)F)nc2s1`: 43.4%; `O=C1/C(=C/c2ccc(Cl)cc2)SC(=S)N1CCc1ccc(O)cc1`: 104%. Next, `O=C(CN1CCCCC1)Nc1ccc2oc(=O)ccc2c1`: 122%.

Regarding `CNC(=O)c1cc(Oc2ccc(NC(=O)Nc3ccc(Cl)c(OC(F)(F)F)c3)c(F)c2)ccn1`, the growth was 56.7%.

With `Cc1ccc2c(C(C[N+](=O)[O-])c3ccccc3F)c(-c3ccccc3)[nH]c2c1` (stereo not given), the growth is 74.4%. With `COc1cc2c(cc1O)CC[C@@H]1[C@@H]2CC[C@]2(C)[C@@H](OCCN(C)C)CC[C@@H]12` the figure was 78.8%; with `COc1ccc(C2Nc3c(c(C(C)(C)C)nn3-c3ccccc3)C(=O)CS2)cc1` (stereo not given), 108%. Next, `COc1ccc(-n2nc(C)c3c(Nc4ccc(NC(=O)Nc5c(Cl)cccc5Cl)cc4)ncnc32)cc1`: 97.8%; `C=C1c2nc3ccccc3n2C=C(c2cccc(Cl)c2)N1Cc1ccc(OC)cc1`: 35.3%; `O=CNc1ccc2c(c1)Cc1cccc(NC=O)c1-2`: 89.6%. Next, `COc1ccc(/C=C(\C#N)C(=O)Nc2cccc(Nc3nc(SC)nc(-c4cccc([N+](=O)[O-])c4)c3C#N)c2)cc1OC`: 96.6%; `O=C(/C=C/c1cc(CN2CCOCC2)c(O)c2ncccc12)c1cc(CN2CCOCC2)c(O)c2ncccc12`: 28.3%; `Cc1ccc(NC(=O)/C=C/c2ccccc2)c(C(N)=O)c1`: 51.8%. Turning to `Nc1nc2ccc3[nH]ncc3c2c2c1CCCC2`, the growth is 8.24% (active). In the case of `OCc1ccc(N2CCc3cccc(F)c3C2)cc1Cl`, the growth is -11.7% [0.1 µM] (active). As to `CC(=O)O[C@H]1CC[C@]2(C)[C@H]3CC=C4[C@@H]5CC(C)(C)CC[C@]5(C(=O)NCCNCCNCCN)CC[C@@]4(C)[C@]3(C)CC[C@H]2C1(C)C`, the growth was 10%. With `O=C1/C(=C/C(Cl)=C/c2ccccc2)SC(=S)N1CCc1ccc(O)cc1` the figure was -20.3% (active). With `CC(=O)O[C@H]1C(=O)[C@@]2(C)[C@H]([C@H](OC(=O)c3ccccc3)[C@]3(O)C[C@H](OC(=O)[C@H](OC(=O)CCC(=O)OC4CCC(S/N=C(N)/N=C(\N)N(C)C)CC4)[C@@H](NC(=O)c4ccccc4)c4ccccc4)C(C)=C1C3(C)C)[C@]1(OC(C)=O)CO[C@@H]1C[C@@H]2O` (stereo not given in full) the figure was 39.5%.

On to `CN1CCN(c2ccc(Nc3c4ccccc4nc4ccccc34)cc2)CC1`, for which the growth is 102%. With `CC1CCNC(C)C1` (stereo not given) the figure was 113%; with `C[n+]1ccccc1/C=C/c1ccc2cccc(O)c2n1`, 51.5%.
